According to PubChem BioAssay (NCATS):
Inconclusive results are not listed. Active and inactive are the calls of the source. Calls follow the shape of the dose curve; as a rule, active = well fitted inhibition curve with a large enough effect; inconclusive = small, poorly fitted or top-dose-only effect; inactive = no such curve, though single readings can be large or run the other way.

Test system: Zika virus NS2B-NS3 protease (unlinked complex)
Test: Primary screen GU Rhodamine qHTS for Zika virus inhibitors: Unlinked NS2B-NS3 protease assay (AID 1347159); also: nearly all actives have a fitted effect of over 60% in size
Conditions: Recombinant ZIKV NS2B-NS3 protease, Rhodamine110 substrate fluorescence; series mostly up to 107 µM; activity change, negative = inhibition: at the top concentration
How it was run: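 Compounds, tested up to 114 microM, were incubated for 15 minutes with 25 nM unlinked NS2B-NS3 protease at pH 8.0. Cleavage of 1.5 microM Rhodamine110 substrate was then followed by fluorescence for 15 minutes.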
% is scaled to controls: 0 for no effect and ±100 for the full control effect.

| SMILES | activity change, negative = inhibition |
| --- | --- |
| C=CC(C)(C)O[C@@H]1O[C@H](CO[C@@H]2OC[C@](O)(CO)[C@H]2O)[C@@H](O)[C@H](O)[C@H]1O | -2.35% (inactive) |
| CC(=O)OC[C@@]12[C@@H](OC(C)=O)C[C@@H](C)[C@](C)([C@@H]3C[C@H]4C=CO[C@H]4O3)[C@H]1CCC[C@]21CO1 | 8.03% [at 57.1 µM] (inactive) |
| CN1CC[C@@H](NC(=O)Nc2ccc(C#N)cc2)C[C@@H]1c1nc2ccccc2[nH]1 | -4.28% (inactive) |
| O=C(O)Cc1nn(Cc2nc3cc(C(F)(F)F)ccc3s2)c(=O)c2nccnc12 | 0% (inactive) |
| COC1C2=C(COC2=O)C2(C)CCCC(C)(CO)C2C1OC(=O)c1ccccc1 (configuration not stated) | -36.9% [at 57.1 µM] (inactive) |
| COC1CC(=O)C23C(=O)NC(CC(C)C)C2C(C)C(C)=CC3/C=C(\C)CCC1O (configuration not stated) | 3.9% [at 57.1 µM] (inactive) |
| COC1=CC(=O)O[C@@H](/C=C/c2ccccc2)[C@@H]1O | 11.7% (inactive) |
| COC(=O)[C@@]1(C)CC[C@]2(C(=O)O[C@@H]3O[C@H](CO)[C@@H](O)[C@H](O)[C@H]3O)CC[C@]3(C)C(=CCC4[C@@]5(C)CC[C@H](O[C@@H]6O[C@H](C(=O)O)[C@@H](O)[C@H](O)[C@H]6O)C(C)(C)C5CC[C@]43C)[C@@H]2C1 (some centres not stated) | -9.24% [at 32.5 µM] (inactive) |
| CCC(CC)n1ccc2c(C(=O)NCc3c(C)cc(C)[nH]c3=O)cc(C#N)cc21 | -1.64% (inactive) |
| CC(C)(O)CNc1nc(Nc2ccnc(C(F)(F)F)c2)nc(-c2cccc(C(F)(F)F)n2)n1 | -15.7% [at 57.1 µM] (inactive) |
| C=CC1C(O[C@@H]2O[C@H](CO)[C@@H](O)[C@H](O)[C@H]2O)OC=C(C(=O)OC)C1CC(=O)O (some centres not stated) | 20.6% [at 57.1 µM] (inactive) |
| C[C@@H]1O[C@@H](O[C@H]2[C@H](O[C@H]3CC[C@@]4(C)C(CC[C@]5(C)C4CC=C4C6CC(C)(C)CC[C@]6(C(=O)O[C@@H]6O[C@H](CO[C@@H]7O[C@H](CO)[C@@H](O[C@@H]8O[C@@H](C)[C@H](O)[C@@H](O)[C@H]8O)[C@H](O)[C@H]7O)[C@@H](O)[C@H](O)[C@H]6O)CC[C@]45C)[C@]3(C)CO)OC[C@H](O)[C@@H]2O)[C@H](O)[C@H](O)[C@H]1O (some centres not stated) | 20.6% [at 19.1 µM] (inactive) |
